Hit rate of the full screen: of about 290,000 compounds, about 27,000 (9.3%) were called active. For the sample, actives were picked, then their nearest neighbours and some compounds at random. A number with no mark means an inactive call. Rule as the data show it: active = inhibition mostly above about 28% (no sharp cut-off); inactive = mostly below about 43%.
experiment: A qHTS for Small Molecule Inhibitors of Shiga Toxin; details: Vero cells, Shiga toxin protein synthesis inhibition reporter; at 38.7 µM, active compounds read high; also: 0% is about no effect

| SMILES | inhibition |
| --- | --- |
| NC(=O)c1c(Nc2nc3c(F)cccc3s2)sc2c1CCCC2 | 13.4% |
| O=C(Nc1ccncc1)Nc1ccc(F)cc1 | 30.2% |
| Cc1cc(NC(=O)CCC(=O)N(CC(=O)NC2CCCC2)c2ccc(F)cc2)no1 | 29.9% |
| COc1cc(/C=N/Nc2nc3ccccc3s2)ccc1O | 62.5% (active) |
| Cc1[nH]c(C)c(S(=O)(=O)N2CCN(c3cccc(C(F)(F)F)c3)CC2)c1C(=O)N1CCCCC1 | -4.18% |
| Cc1ccccc1Nc1nc(N)nc(CSc2ccccc2)n1 | 87.7% (active) |
| O=C(c1ccc(Oc2ccc(Cl)cc2)c([N+](=O)[O-])c1)N1CCCC1 | -5.51% |
| CCC(C)N1C(=O)S/C(=C/c2ccc(Sc3nc4ccccc4[nH]3)o2)C1=O (stereo not given) | 11.8% |
| Cn1c(CCNS(=O)(=O)c2ccc(F)cc2)nnc1SCc1cccnc1 | 16.6% |
| N#Cc1cccc(NC(=O)CN2CCCCCC2)c1 | 2.24% |
| CCCc1nnc(NC(=O)CCC(=O)N2CCN(S(=O)(=O)c3ccc(OC)cc3)CC2)s1 | 4.3% |
| COc1ccc(C2CC(c3ccccc3)=NN2C(=O)COC(=O)COc2ccccc2)cc1 (stereo not given) | 30.8% |
| C[C@H](NC(=O)c1nc[nH]c1C(=O)NCC(=O)OC(C)(C)C)c1ccccc1 | -2.69% |
| O=C(CNC(=O)C1COc2ccccc2O1)N/N=C/c1cc(Br)c(O)c(Br)c1 (stereo not given) | -3.37% |
| COc1ccc2oc(=O)cc(-c3cc4ccccc4o3)c2c1 | -7.01% |
| COc1ccc(NC(=O)CCN2C(=O)/C(=C/c3ccc4c(c3)OCO4)SC2=S)cc1 | -2.97% |
| c1ccc(-c2ccc(OCCN3CCOCC3)cc2)cc1 | 86.3% (active) |
| COc1cccc(NC(=O)c2cc(S(=O)(=O)N3CCc4ccccc43)cn2C)c1 | 7.48% |
| CC(=O)c1ccc(NC(=O)Cn2c(=O)oc3ccccc32)cc1 | -3.29% |
| CC(C)CC(=O)Nc1nnc(S(=O)(=O)N(C)c2ccc(Cl)cc2)s1 | -4.79% |
| Cc1c(C(=O)N(C)CCc2cnn(C)c2)oc2c(F)cccc12 | 2.81% |
| CCCCn1c(=O)c(C(C)=O)c(O)c2ccccc21 | -12.1% |
| Cc1cc(C)c2nc(SCCC#N)nc(C)c2c1 | 27.9% |
| N#Cc1ccc(Cn2cc(C(=O)c3ccco3)c3ccccc32)cc1 | 92.3% (active) |
| O=C1CCCc2nn(-c3ccccc3)nc21 | 54.6% (active) |

| SMILES | inhibition |
| --- | --- |
| COc1cc(CCC(=O)Nc2ccncc2Cl)cc(OC)c1OC | -2.22% |
| O=S1(=O)CCO[C@H]2Cc3ccccc3[C@H]2N1Cc1ccccc1 | -2.08% |
| CCOc1ccc(NC(=O)NNC(=O)c2ccc(Cl)cc2Cl)cc1 | 13.5% |
| CCc1c(C)nc2cc(-c3cccs3)[nH]n2c1=O | 153% (active) |
| Cn1c(=O)[nH]c(=O)c2c1nc(N1CCN(C(c3ccccc3)c3ccccc3)CC1)n2CCO | -11.3% |
| Cn1c(=O)c2sccc2n(Cc2ccc(Br)cc2)c1=O | 22.9% |
| COc1cc(/C=C(/NC(=O)c2ccccc2)C(=O)Nc2cccc(O)c2)c([N+](=O)[O-])cc1OC | -3.28% |
| COC(=O)c1ccc(COC(=O)c2cnccn2)cc1 | 5.86% |
| O=C(NCCc1ccc(F)cc1)c1n[nH]c2ccccc12 | 69.4% (active) |
| COC(=O)c1ccc(Sc2ccc(F)cc2)c(N)c1 | 64.7% (active) |
| CC1(C)CCSC(/C=C/c2ccccc2)=N1 | 52.2% (active) |
| CCOc1ccc(NC(=O)CN2CCN(CC(=O)Nc3ccc(OC)cc3)CC2)cc1 | -3.78% |
| COc1ccccc1CN1CCCC(N2CCN(c3ccc(F)cc3)CC2)C1 (stereo not given) | -2.63% |
| CCOc1cccc(/C=C/c2ccc3ccccc3n2)c1OC(C)=O | 50.8% |
| C=CCOc1ccc(C(=O)Nc2ccccc2C(=O)N2CCCC2)cc1 | 13.9% |
| CCOc1ccc(NC(=O)Nc2ccc(N(C)C(C)=O)cc2)cc1 | 73.9% (active) |
| CCc1ccc(OCC(=O)N(Cc2ccccc2)C2CCS(=O)(=O)C2)cc1 (stereo not given) | -3.9% |
| CCc1cc(C(=O)c2ccc(OC)cc2)c(NC(=O)CN2CCN(C)CC2)s1 | -6.04% |
| Oc1ccccc1-c1cc(-c2ccc(Cl)cc2)n[nH]1 | 151% (active) |
| COc1cc(C(=O)NC(=S)NCc2ccco2)cc(OC)c1OC | -9.57% |
| Cc1nn(C(C)C(=O)NCCC2=CCCCC2)c(=O)c2nn(-c3ccccc3)c(C)c12 (stereo not given) | 18.5% |
| O=C(C1CC(=O)N(C2CCCCC2)C1)N1CCN(c2ccccc2)CC1 (stereo not given) | 27.8% |
| CC(=O)OC(C(=O)NCCc1ccccc1)c1cccnc1 (stereo not given) | -5.15% |
| Cc1ccc(CNC(=O)C(=O)c2cn(CC(=O)N3CCOCC3)c3ccccc23)cc1 | 79.4% (active) |
| Cc1ccc2[nH]c(=O)c(CC(=O)O)c(-c3ccccc3)c2c1 | 1.65% |

| SMILES | inhibition |
| --- | --- |
| Cc1ccc(S(=O)(=O)NCCC(=O)Nc2cccc(S(N)(=O)=O)c2)cc1C | 3.14% |
| O=C(Cc1cccs1)N1CCCC(c2nc(-c3ccc(S(=O)(=O)N4CCCC4)cc3)no2)C1 (stereo not given) | -10.3% |
| Cc1ccc(Nc2nc(N3CCOCC3)nc(N3CCOCC3)n2)cc1Cl | 5.42% |
| CC(=O)Nc1ccc(NC(=O)CN2C(=O)COc3ccc(S(=O)(=O)N4CCCCC4)cc32)cc1 | -6% |
| O=C(NCc1cccs1)c1ccc2c(c1)ncn2C1CCCC1 | 38% (active) |
| COc1ccc(C(=O)NC(C)c2nccs2)cc1OC1CCN(C(C)C)CC1 (stereo not given) | -1.47% |
| O=C1NC(c2ccncc2)Nc2sc3c(c21)CCCC3 (stereo not given) | 64.1% (active) |
| CCCOc1cccc(C(=O)Nc2ccccc2C(=O)N2CCN(C)CC2)c1 | 1.15% |
| Cc1oc(-c2ccccc2F)nc1CS(=O)CC(=O)NCCN1CCCCC1C (stereo not given) | -8.05% |
| O=C(O)CCCCCCCCc1cn(CN2C(=O)c3ccccc3C2=O)nn1 | -8.38% |
| C/C(=N\Nc1ccc(S(N)(=O)=O)cc1[N+](=O)[O-])c1cccs1 | 2.64% |
| COc1cc2c(cc1OC)C(c1ccccc1Br)NC(=O)C2 (stereo not given) | -13.7% |
| Cc1nn(CC(=O)NCC2CCCO2)c(=O)c2cc3ccccc3n12 (stereo not given) | 1.03% |
| CC(OC(=O)c1ccc2ccccc2n1)C(=O)c1ccccc1 (stereo not given) | 86.7% (active) |
| CCOc1ccc2nc(N(CCN(C)C)C(=O)c3ccc4ccccc4c3)sc2c1 | 25.9% |
| Cc1cc(Cl)ccc1NC(=S)N1CCC(C(N)=O)(N2CCCCC2)CC1 | -10.1% |
| COc1cc(NC(=O)C2=CC(c3ccco3)=NS(=O)(=O)N2C)cc(OC)c1OC | -2.22% |
| O=S(=O)(Nc1cccc2cccnc12)c1cccc2cccnc12 | -6.53% |
| O=c1[nH]c(SCc2ccccc2)nnc1-c1ccccc1 | 36.4% (active) |
| Cc1nn(C)cc1CNC(=O)Nc1ccc(Cl)cc1 | 58.7% (active) |
| O=C(Nc1nc(-c2ccc3c(c2)OCO3)cs1)c1ccncc1 | 42.9% |
| COc1ccc(OC)c(NC(=O)c2ccc3c(c2)CCN3S(C)(=O)=O)c1 | -5.31% |
| Cc1ccccc1C(=O)N1CCC(C(=O)Oc2ccc(C#N)cc2)CC1 | -13.3% |
| COC(=O)c1ccc(-n2cnc3ccccc32)nc1 | 159% (active) |
| COc1ccccc1CN(C)C(=O)c1cc2ccccc2o1 | 5.75% |

— PubChem BioAssay AID2315 (National Center for Advancing Translational Sciences (NCATS), 2010)
